Calls of active or inactive are those of the source. Rule for the calls: active = hit-call score of the fitted dose curve at least 0.9, where 1 is the maximum; inactive = score below 0.9.

Broadly, the AC50 is the midpoint of the concentration-response curve, whichever way the signal moves.

Read-out in experiment [1]: Human Leukocyte Antigen - DR isotype (HLADR), HLA-DRA (gene 3122)
The experiment in a line: BSK_3C_HLADR: BioMAP Diversity Plus: 3C Assay for Human Leukocyte Antigen - DR isotype (HLADR) Biomarker Activity (AID 2283019).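 For outcome: ELISA of cell-surface HLA-DR on HUVEC 24 h after dosing.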 The conditions noted are these: primary human endothelial cells (HUVEC); actives raise or lower the signal. In a few lines: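 Bidirectional fitting against DMSO was applied to the HLA-DR ELISA signal from human umbilical vein endothelial cells, 24 h post-dose. Cytotoxicity came from parallel SRB total-protein staining; 3C proliferation was counted by SRB at 48 h.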

Read-out in experiment [2]: Interleukin-8 (IL8), CXCL8 (gene 3576)
The experiment in a line: BSK_3C_IL8: BioMAP Diversity Plus: 3C Assay for Interleukin-8 (IL8) Biomarker Activity (AID 2283020). The conditions noted are these: primary human endothelial cells (HUVEC); actives raise or lower the signal. In a few lines:
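Human vascular endothelial cells (umbilical vein) in the 3C system; IL-8 level detected by ELISA at 24 h post-dose, with DMSO as baseline.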

Read-out in experiment [3]: Monokine induced gamma interferon (MIG), CXCL9 (gene 4283)
The experiment in a line: BSK_3C_MIG: BioMAP Diversity Plus: 3C Assay for Monokine induced gamma interferon (MIG) Biomarker Activity (AID 2283021).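 For AC50: MIG protein level measured by immunoassay in the treated endothelial cultures.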 As to conditions: primary human endothelial cells (HUVEC); actives raise or lower the signal. Put shortly: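 After 24 h of treatment, human umbilical vein endothelial cultures (3C system) had their MIG biomarker level determined by ELISA, with DMSO serving as negative control.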

The nature of experiment [4]: BSK_3C_SRB: Viability Assessment in the BioMAP Diversity Plus: 3C Assay (AID 2283023).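 Note: fitted both ways against DMSO so a hit may be signal rise or drop.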 As to conditions: primary human endothelial cells (HUVEC). In a few lines: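 Cytotoxicity readout in parallel HUVEC 3C cultures: after 24 h compound exposure, cells fixed with 10% TCA, stained with 0.1% SRB and read at 560 nm. Gain or loss relative to DMSO fitted.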
Read-out in experiment [5]: Matrix Metallopeptidase 1 (MMP1), MMP1 (gene 4312)
Put plainly: BSK_BE3C_MMP1: BioMAP Diversity Plus: BE3C Assay for Matrix Metallopeptidase 1 (MMP1) Biomarker Activity (AID 2283024). As to conditions: primary human bronchial epithelial cells; actives raise or lower the signal. In a few lines: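 Dose cells, wait 24 h, run MMP1 ELISA; cells are human bronchial epithelial primaries. Both increases and decreases relative to DMSO counted.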

Experiment [6] in a line: BSK_3C_Vis: BioMAP Diversity Plus: 3C Assay for Morphology Visualization (AID 2283025).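 For AC50: light microscopy image of cell morphology used as background control.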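 Note: fitted both ways so gain or loss versus DMSO counts.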 As to conditions: primary human endothelial cells (HUVEC). In a few lines:
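Endothelial cells from human umbilical vein were treated with test chemicals for 24 h and inspected by light microscopy for changes in cell conformation.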

Read-out in experiment [7]: Pselectin, SELP (gene 6403)
Put plainly: BSK_4H_Pselectin: BioMAP Diversity Plus: 4H Assay for Pselectin Biomarker Activity (AID 2283026). The conditions noted are these: primary human endothelial cells (HUVEC); actives raise or lower the signal. In a few lines: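 Human vascular endothelium from umbilical vein; P-selectin measured by ELISA at 24 h post-dose, with cytotoxicity checked by sulforhodamine B total-protein staining in parallel cultures (0.1% SRB after 10% TCA fixation, read at 560 nm).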

Experiment [8] in a line: BSK_4H_SRB: Viability Assessment in the BioMAP Diversity Plus: 4H Assay (AID 2283027).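 For AC50: curves fitted both ways versus DMSO so AC50 may be loss or gain.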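 Note: cells exposed to compound for 24 h before staining.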 The conditions noted are these: primary human endothelial cells (HUVEC). Put shortly: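 Human umbilical vein endothelial cells, 24 h after chemical dosing; total protein measured by 0.1% sulforhodamine B staining after 10% TCA fixation, read at 560 nm. Bidirectional fitting against DMSO.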

Experiment [9] can be described thus: BSK_BE3C_SRB: Viability Assessment in the BioMAP Diversity Plus: BE3C Assay (AID 2283028).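 For AC50: fitted both ways so AC50 may mark signal gain or loss versus DMSO.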 The conditions noted are these: primary human bronchial epithelial cells. Put shortly:
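Cytotoxicity read-out: SRB (0.1%) staining of TCA-fixed (10%) human lung bronchial epithelial cells, absorbance 560 nm, 24 h post-dosing. Curves fitted both directions relative to DMSO.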

For the compound `Cc1cc(C)nc(Nc2ccccc2)n1`, the AC50 in experiment [1] was 16.6 µM (active). For the same compound, the result in experiment [2], in experiment [3], in experiment [4], in experiment [5], in experiment [6] and in experiment [7] was inactive. For the same compound, the outcome in experiment [8] and in experiment [9] was inactive.
For the compound `Cc1c(COC(=O)[C@@H]2[C@H](/C=C(\Cl)C(F)(F)F)C2(C)C)cccc1-c1ccccc1`, the AC50 in [1] is 5.44 µM (active); in [4] it was 11.7 µM (active); in experiment [6] it was 0.28 µM (active); in [7] it was 12.3 µM (active). Besides, the result in experiment [2], in experiment [3], in [5], in experiment [8] and in [9] was inactive.
For `Nc1c(Cl)c(F)nc(OCC(=O)O)c1Cl`, the outcome in experiment [1], in experiment [2], in experiment [3], in experiment [4], in experiment [5] and in [6] was inactive. Also, the outcome in [7], in experiment [8] and in experiment [9] was inactive.
For `CC(C)C1(C)N=C(c2ncccc2C(=O)O)NC1=O` (centres undefined), the result in experiment [1], in experiment [2], in [3], in experiment [4], in experiment [5] and in experiment [6] was inactive. Also, the result in [7] and in experiment [9] was inactive. For the same compound, the AC50 in [8] was 0.454 µM (active).
As for `O=C(O)c1c(Cl)ccc2cc(Cl)cnc12`, the outcome in experiment [1], in experiment [2], in experiment [3], in experiment [4], in [5] and in experiment [6] was inactive. Moreover, the outcome in experiment [7], in experiment [8] and in [9] was inactive.
On to `CC(C)N1C(=O)N(c2ccccc2)CSC1=NC(C)(C)C`, for which the AC50 in experiment [1] was 31.8 µM (active); in [2] it was 25.4 µM (active); in experiment [4], 27.2 µM (active); in [5], 25.8 µM (active); in experiment [6] it was 16.3 µM (active); in experiment [7] it was 31.2 µM (active). Besides, the AC50 is 31.2 µM (active) in [8] and 27.8 µM (active) in experiment [9]. In experiment [3], the result was inactive.
In the case of `CC1(C)C(C=C(Cl)Cl)C1C(=O)OC(C#N)c1cccc(Oc2ccccc2)c1` (centres undefined), the outcome in experiment [1], in experiment [2], in experiment [3], in [5], in experiment [6] and in [7] was inactive. Also, in experiment [9], the outcome was inactive. Moreover, the AC50 in experiment [4] was 8.06 µM (active); in [8], 14 µM (active).
Take `Cc1cnc(C2=NC(C)(C(C)C)C(=O)N2)c(C(=O)O)c1` (centres undefined): the result in experiment [1], in experiment [2], in experiment [3], in experiment [4], in experiment [5] and in experiment [6] was inactive. For the same compound, the outcome in experiment [7], in experiment [8] and in experiment [9] was inactive.
`COc1cc(OC)nc(NC(=O)NS(=O)(=O)c2ncccc2OCC(F)(F)F)n1`: the result in experiment [1], in experiment [2], in experiment [3], in [4], in experiment [5] and in [6] was inactive. The result in experiment [7], in experiment [8] and in experiment [9] was inactive.
Turning to `N#Cc1c[nH]cc1-c1cccc2c1OC(F)(F)O2`, the AC50 in experiment [1] was 20 µM (active); in experiment [2], 8.82 µM (active); in experiment [4], 11.6 µM (active); in [6] it was 11.2 µM (active); in [7], 11.7 µM (active); in [8] it was 6.27 µM (active). For the same compound, the outcome in experiment [3], in experiment [5] and in experiment [9] was inactive.
On to `CCCN(CC)CC1COC2(CCC(C(C)(C)C)CC2)O1` (centres undefined), for which, in [1], the AC50 was 6.16 µM (active). For the same compound, the result in experiment [2], in [3], in experiment [4], in [5], in [6] and in [7] was inactive. Also, the outcome in experiment [8] and in experiment [9] was inactive.
As to `CCCCC(C#N)(Cn1cncn1)c1ccc(Cl)cc1` (centres undefined), the outcome in experiment [1], in experiment [2], in experiment [3], in experiment [4], in [5] and in [7] was inactive. Also, the outcome in experiment [8] and in experiment [9] was inactive. Further, the AC50 in [6] is 9.8 µM (active).
For `COP(=O)(OC)O/C(C)=C/C(=O)N(C)C`, the result in experiment [1], in experiment [2], in experiment [3], in experiment [4], in experiment [5] and in experiment [6] was inactive. The result in experiment [7], in [8] and in [9] was inactive.
For the compound `CS(=O)(=O)c1ccc(C(=O)C2C(=O)CCCC2=O)c([N+](=O)[O-])c1`, the outcome in [1], in [2], in experiment [3], in [4], in experiment [5] and in experiment [6] was inactive. Moreover, the result in experiment [7], in experiment [8] and in experiment [9] was inactive.
For `CN=C=S`, the AC50 in experiment [1] was 8.86 µM (active). Moreover, the outcome in experiment [2], in experiment [3], in [4], in experiment [5], in experiment [6] and in [7] was inactive. Moreover, the result in experiment [8] and in [9] was inactive.
Turning to `Cc1ccc(N=CN(C)C=Nc2ccc(C)cc2C)c(C)c1`, the AC50 in experiment [1] is 33 µM (active); in experiment [2], 31.6 µM (active); in [3], 34.5 µM (active); in [4], 32.4 µM (active); in [6], 16.3 µM (active); in [7], 30 µM (active). Besides, the AC50 was 32.3 µM (active) in [8] and 28.2 µM (active) in experiment [9]. The result in experiment [5] was inactive.
